For 1 compound, activity (protection/inhibition) results are on record in PubChem BioAssay AID651871 (Sanford-Burnham Center for Chemical Genomics, 2012).

This assay concerns HL-1. Nature of the assay: protection of cardiomyocytes from stress damage, SAR follow-up, cell-based, panel, H9c2 and HL-1, ATP luminescence, set 2 (AID 651871).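 Also: cells exposed to stressor for 2 h before ATP readout; reference of the scale not given here.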 The conditions noted are these: H9c2/HL-1 cardiomyocytes, 2-deoxyglucose stress, with 2-deoxyglucose, run 3, at 19.8 µM (top of the series).

`COc1ccc2c(c1OC)C(=O)N1c3ccccc3C(=O)N(Cc3cccc(Cl)c3Cl)C21` (stereo unspecified) showed an activity (protection/inhibition) of 22.5%.
